LANA-H2B inh = blockers of LANA interaction with H2A/H2B – biochemical, FP readout, HTS, primary screen; Protein LANA1 (Human herpesvirus 8 type P (isolate GK18)), Q9QR71; cell-free LANA-H2A/H2B peptide, fluorescence polarization; inhibition, % (no concentration beside the values); 320,000 compounds, 0.6% hits; AID 2629, 2010; in the data active = inhibition mostly above about 10%, no sharp cut-off; inactive = mostly below about 6.7%
A3A deaminase = APOBEC3A ssDNA deaminase inhibitors, primary screen, selectivity assay for APOBEC3G inhibitor project, biochemical, FAM/TAMRA oligo cleavage fluorescence; DNA dC->dU-editing enzyme APOBEC-3A (Homo sapiens), P31941; recombinant A3A, FAM/TAMRA ssDNA deamination fluorescence; inhibition, % at 20 µM; 330,000 compounds, 0.41% hits; AID 493011, 2011;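 active = at least 40% inhibition at 20 µM here, with at most 30% in a related deaminase screen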
HDAC3 inhib = HDAC3 deacetylase inhibitors, primary screen, biochemical, fluorescence, cell-free homogeneous; Histone deacetylase 3 (Homo sapiens), O15379; recombinant HDAC3, fluorogenic peptide/trypsin coupled; inhibition, % at 8.3 µM; 320,000 compounds, 0.15% hits; in the data active = inhibition above about 26%, passing the limit was not always enough; inconclusive = no clear call, values can overlap the other calls
APOBEC3G inh = APOBEC3G DNA deaminase inhibitors, primary screen, biochemical, fluorescence, single-stranded DNA substrate, uHTS. recombinant A3G, ssDNA deamination FAM/TAMRA fluorescence. inhibition, % at 20 µM. 330,000 compounds, 0.28% hits. AID 493012, 2011;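 active = inhibition of at least 40% at 20 µM, with no more than 30% in the related APOBEC3A deaminase screen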
Target sequence (Q9HC16 whole entry, looked up): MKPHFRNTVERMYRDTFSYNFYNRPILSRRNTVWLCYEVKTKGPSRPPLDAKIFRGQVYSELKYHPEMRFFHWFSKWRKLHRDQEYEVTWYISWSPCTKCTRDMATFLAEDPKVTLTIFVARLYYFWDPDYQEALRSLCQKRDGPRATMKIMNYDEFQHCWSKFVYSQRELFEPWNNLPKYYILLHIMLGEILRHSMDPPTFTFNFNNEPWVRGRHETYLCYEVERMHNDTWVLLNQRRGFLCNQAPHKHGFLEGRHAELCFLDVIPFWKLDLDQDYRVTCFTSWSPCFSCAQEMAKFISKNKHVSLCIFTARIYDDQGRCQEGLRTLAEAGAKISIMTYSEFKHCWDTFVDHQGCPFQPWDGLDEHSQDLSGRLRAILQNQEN
Of the large screens only hits and unclear results are named; the others gave an inactive call. Only some compounds are listed: those with a hit (about 1.4% of all), similar ones and a draw of the others.

CCCCn1nc(C(=O)NCC(=O)Nc2c(C)cccc2C)c2ccccc2c1=O	LANA-H2B inh active
C=CC[C@@H](CC(=O)N(CCO)Cc1ccccc1)C(=O)N[C@@H](COC(=O)[C@@H](CC=C)Cc1ccc(F)cc1)Cc1c[nH]c2ccccc12	HDAC3 inhib 39.5
O=C(O)C(C/C(=N/O)c1ccc(Br)cc1)P(=O)(c1ccccc1)c1ccccc1 (stereo not given)	LANA-H2B inh 14.7
COc1ccc(CN2CCN(C(=O)CCC(=O)c3ccc(C)s3)CC2)cc1OC	HDAC3 inhib inconclusive
CCN(C[C@H]1N[C@@](Cc2ccccc2)(C(=O)OC)[C@H]2C(=O)N(Cc3ccccc3)C(=O)[C@@H]12)S(=O)(=O)c1ccc(OC(F)(F)F)cc1	LANA-H2B inh active
Cc1ccc(C)c(C(=O)COC(=O)c2ccc(C)c(S(=O)(=O)N3CCOCC3)c2)c1	LANA-H2B inh 14
C=C(C)Cn1c(CCn2c3ccccc3c3ccccc32)n[nH]c1=S	none
CCCCn1c(/N=C/c2c[nH]c3ccccc23)nc2ccccc21	HDAC3 inhib 31
CC1CCCC(C)N1C(=O)COC(=O)C12CC3CC(CC(Cl)(C3)C1)C2 (stereo not given)	LANA-H2B inh 17
COc1ccc(N(CC(=O)Nc2cc(C)ccc2C)S(=O)(=O)c2c(C)noc2C)cc1	none
CCCCCCC(=O)N(O)C1CC(=O)N(c2ccc(F)cc2)C1=O (stereo not given)	HDAC3 inhib 79.0
Cc1ccc(NC(=O)CN(C)C(=O)Cn2ncc(Cl)c(Cl)c2=O)cc1	LANA-H2B inh active (no result: A3A deaminase, APOBEC3G inh)
O=C(c1cc(Cl)nc2ccccc12)N1CCN(Cc2ccc3c(c2)OCO3)CC1	LANA-H2B inh 20.8
O=C(c1ccccc1Cl)N1CCN(Cc2ccc3c(c2)OCO3)CC1	none
COc1cc(/C=C2\N=C(C)OC2=O)cc(OC)c1OC	HDAC3 inhib 36
CN1/C(=C\C=C(C#N)C#N)C(C)(C)c2ccccc21	LANA-H2B inh 45
N#CC(c1nc2ccccc2nc1N1CCCC1)S(=O)(=O)c1ccccc1 (stereo not given)	LANA-H2B inh 16.7
CC(=O)c1ccccc1NC(=O)COC(=O)C1=NN(c2ccccc2)C(=O)CC1	none (no result: LANA-H2B inh, HDAC3 inhib)
CCN(CC(=O)Nc1c(F)cccc1F)C(=O)c1ccc(C2SCCS2)cc1	HDAC3 inhib 62.3
Cc1nc(C(=O)N2CCc3c([nH]c4ccccc34)C2c2cc(F)ccc2F)cs1 (stereo not given)	LANA-H2B inh 16
O=C1Cn2c(nc3ccccc32)N1c1ccccc1F	none
Cc1cccc(NC(=O)C2CCN(C(=O)c3ccc(Cl)cc3)CC2)n1	none
O=C(CCn1c(=O)oc2ccccc21)Nc1cccc(Br)c1	none (no result: HDAC3 inhib)
CC(C)CN1Cc2ccccc2Oc2cc(Br)ccc2S1(=O)=O	none (no result: LANA-H2B inh, HDAC3 inhib)
CCCOc1ccc(NC(=O)CC2C(=O)N(c3ccc(OCC)cc3)C(=S)N2C2CC2)cc1 (stereo not given)	none
CN(C)S(=O)(=O)c1ccc(C(=O)NCc2nc3ccccc3s2)cc1	LANA-H2B inh 15
c1csc(-c2nc(CN3CCSCC3)cs2)c1	none
COc1cc(/C=C2/SC(=S)N(C)C2=O)ccc1OC(=O)c1ccco1	none
CCOC(=O)C1=C(COC(=O)/C=C/c2cccc(F)c2)NC(=O)NC1C (stereo not given)	none
CCOC(=O)c1c(C)oc2c1C(=O)c1ccccc1C2=O	none
CC(C)COc1cccc(-c2cc(C(=O)N/N=C/c3ccncc3)c3ccccc3n2)c1	none
COc1ccc(-c2n[nH]c(=S)n2/N=C/c2cccn2C)cc1	HDAC3 inhib inconclusive
CCc1ccccc1N1CSC2=C(C#N)C(c3cc(OC)c(OC)cc3OC)CC(=O)N2C1 (stereo not given)	APOBEC3G inh 46
CCCCNc1c(-c2ccc(SC(C)CC)cc2)nc2cnccn12 (stereo not given)	HDAC3 inhib 32
CSc1nsc(SCC(=O)Nc2ccc(C(N)=O)cc2)n1	LANA-H2B inh 31
Cc1ccc(OCCC(=O)OCC(=O)N2CCN(S(=O)(=O)c3ccc(C)cc3C)CC2)cc1	none
O=C(CN1CCOCC1)OCCCc1ccccc1	none
Cc1ccc(S(=O)(=O)N(C)C)cc1NC(=O)c1ccccc1SCC(=O)N1CCCC1	none
COc1ccc(C2=NOC(Cn3nc(C(=O)NCC4CC4)cc3-c3ccccc3)C2)cc1 (stereo not given)	none
CN(CC(=O)Nc1cccc(F)c1)C(=O)c1ccc(C2SCCS2)cc1	HDAC3 inhib 59.1
COCCCNC(=O)Cn1cnc2c(OCc3ccccc3)ncnc21	LANA-H2B inh 194.1
